Results on eleven compounds are retold here after PubChem BioAssay AID2284348 (EPA ToxCast).

Results filed as inconclusive are left out. Activity calls are given as the source filed them. Rule for the calls: active = hit-call score of the fitted dose curve at least 0.9, where 1 is the maximum; inconclusive = response in the unintended direction; inactive = score below 0.9.

In the test the test system is Japanese medaka Peroxisome Proliferator-activated Receptor alpha (PPARa), gene 100304458. Description: ATG_jmPPARa_EcoTox2: Attagene TRANS-FACTORIAL EcoTox-2 HepG2 Assay for Japanese medaka Peroxisome Proliferator-activated Receptor alpha (PPARa). Here is the method: ATG_EcoTox2 is a cell-based, multiplexed assay created by modifying the existing Attagene TRANS-FACTORIAL system to include a panel of nuclear receptors from some or all the following species: human (Homo sapiens), african clawed frog (Xenopus laevis), rainbow trout (Oncorhynchus mykiss), japanese medaka (Oryzias latipes), and zebrafish (Danio rerio). The ECOTOX2-FACTORIAL format uses HepG2, a human liver cell line, with measurements taken at 24 hours after chemical dosing in a 24-well plate. ATG_jmPPARa_EcoTox2 is one of 29 assay components calculated in the ATG_EcoTox2 assay. It is designed to make measurements of mRNA induction, a form of inducible reporter, as detected with fluorescence intensity signals by Reverse transcription polymerase chain reaction (RT-PCR) and Capillary electrophoresis technology.The assay endpoint ATG_jmPPARa_EcoTox2 was analyzed in the positive analysis fitting direction relative to DMSO as the negative control and baseline of activity. Using a type of inducible reporter, measures of mRNA for gain-of-signal activity can be used to understand the reporter gene at the transcription factor-level as they relate to the gene PPARa. Furthermore, this assay endpoint can be referred to as a […], because this assay has produced multiple assay endpoints where this one serves a reporter gene function. To generalize the intended target to other relatable targets, this assay endpoint is annotated to the nuclear receptor intended target family, where the subfamily is non-steroidal.
Human liver HepG2 cells are transiently transfected with multiple reporter transcription units (MRTUs) in 6-well plates using FuGene 6 reagent (Roche; 3 ml FuGene/1 mg DNA). The MRTU constructs are regulated by a cis-regulating element (promoter). Each RTU expresses a GAL4-UAS that regulates the transcription of a nearby target reporter gene sequence. A major difference between the CIS and TRANS system is that in CIS activities of endogenous TFs are measured, whereas the TRANS assay evaluates changes in activities of exogenous, chimeric NR-Gal4 proteins. […] At the end of 24 hour incubation, total RNA was isolated using TriZol reagent (Invitrogen). The isolated RNA is then reverse-transcribed using oligo(dT) primer and Mo-MLV reverse transcriptase (Invitrogen) with DNAse I (Ambion) treatment for 30 min. The one-tenth of the produced cDNA was amplified by PCR using Taq DNA polymerase (Invitrogen) and two reporter sequence-specific primers. The PCR products were fluorescently labeled by primer extension with 6-arboxyfluorescein (6-FAM) 5'-labeled reporter sequence-specific primer (2 min at 95 C, 20 s at 68 C and 10 min at 72 C) and these products were digested with 5U of HpaI (New England Biolabs) for 2h at 37 C. The fragments were purified using Qiaquick PCR columns (Qiagen), analyzed on an ABI 3130xL genetic analyzer (Applied Biosystems) with peak positions identified by using a set of X-rhodamine (ROX)-labeled MapMarker1000 molecular weight standards (BioVentures). The raw capillary electrophoresis data was processed using Attagraph software (Attagene).
For `C=C(c1ccc(C(=O)O)cc1)c1cc2c(cc1C)C(C)(C)CCC2(C)C`, the outcome was inactive.

Regarding `C[C@@H]1C[C@H]2[C@@H]3CCC4=CC(=O)C=C[C@]4(C)[C@@]3(F)[C@@H](O)C[C@]2(C)[C@@]1(O)C(=O)COP(=O)(O)O`, the call was inactive.

`CC(C)OC(=O)C(C)(C)Oc1ccc(C(=O)c2ccc(Cl)cc2)cc1`: the outcome was inactive. The same measure, in the same setting: next, `Cc1ccc(C)c(OCCCC(C)(C)C(=O)O)c1`: “inactive”; `CC(C)(Oc1ccc(Cl)cc1)C(=O)O`: “inactive”.

In the case of `Cc1cccc(Nc2cc(Cl)nc(SCC(=O)O)n2)c1C`, the AC50 (as a rule, the midpoint of the concentration-response curve, whichever way the signal moves) is 63.8 µM (active).

Consider `CC(C)(Oc1ccc(CCNC(=O)c2ccc(Cl)cc2)cc1)C(=O)O`, for which the AC50 is 45.9 µM (active). For `C[C@]12C=CC(=O)C=C1CC[C@@H]1[C@@H]2C(=O)C[C@@]2(C)[C@H]1CC[C@]2(O)C(=O)CO`, the compound was classed as inactive. In the case of `CC(C)(Oc1ccc(C2CC2(Cl)Cl)cc1)C(=O)O` (stereo unspecified), the AC50 was 58.5 µM (active). Still for that read-out and setting: next, `Cc1nc(-c2ccc(C(F)(F)F)cc2)sc1C(=O)NCc1ccc(OC(C)(C)C(=O)O)cc1`: 0.0807 µM (active). On to `CN(CCOc1ccc(CC2SC(=O)NC2=O)cc1)c1ccccn1` (stereo unspecified), for which the outcome was inactive.
